# Measurements published in publication PMC7862700, “An all-to-all approach to the identification of sequence-specific readers for epigenetic DNA modifications on cytosine”.
# What was measured:
# Assay in all cases: DAPPL (digital affinity profiling via proximity ligation, sequencing); 10 mM Tris-HCl pH 7.5, 50 mM NaCl, 1 mM DTT, 4% glycerol, room temperature, 30 min; GST-TFs on glutathione beads, 16-mer random dsDNA library, 0.1% formaldehyde crosslink after washing; high values mean tight binding
# Settings in all cases: protein: recombinant; tags: N-terminal GST; dsDNA, one strand shown
# [1] = molecular target: ETV1 (Homo sapiens, UniProt P50549 1-477)
# Chain of ETV1 (P50549 whole entry, the tested form may be a part): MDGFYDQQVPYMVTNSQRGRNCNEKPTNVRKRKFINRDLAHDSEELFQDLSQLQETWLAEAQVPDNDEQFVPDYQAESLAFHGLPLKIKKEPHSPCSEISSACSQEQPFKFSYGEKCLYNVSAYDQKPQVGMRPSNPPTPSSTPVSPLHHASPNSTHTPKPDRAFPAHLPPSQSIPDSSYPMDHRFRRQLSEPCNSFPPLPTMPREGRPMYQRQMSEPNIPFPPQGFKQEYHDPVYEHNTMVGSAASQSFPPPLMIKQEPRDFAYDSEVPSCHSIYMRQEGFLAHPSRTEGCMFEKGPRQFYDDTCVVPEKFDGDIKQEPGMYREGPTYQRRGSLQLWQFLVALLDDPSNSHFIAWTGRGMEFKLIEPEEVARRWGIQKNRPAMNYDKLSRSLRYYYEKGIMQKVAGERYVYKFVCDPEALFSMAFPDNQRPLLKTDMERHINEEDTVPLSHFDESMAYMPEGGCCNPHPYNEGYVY
# Summary of the method: (§1)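 In yeast, human transcription factors were expressed with a GST fusion, then pulled down on glutathione beads and given DNA barcodes. Pooled with a tag-only sample, they were exposed to 200 nmole of a 16-mer random double-stranded DNA library (Tris/NaCl/DTT/glycerol buffer, room temperature, 30 min), washed, crosslinked with 0.1% formaldehyde, proximity-ligated using BsaI/T4 ligase for 1 h at 37 °C, PCR-amplified and read on an Illumina NextSeq500. Each hexamer's frequency of reads for a factor, divided by the matching frequency for the tag-only sample, gives the binding signal.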
# [2] = molecular target: T1, ERF (Homo sapiens, UniProt P50548 1-548)
# T1 sequence: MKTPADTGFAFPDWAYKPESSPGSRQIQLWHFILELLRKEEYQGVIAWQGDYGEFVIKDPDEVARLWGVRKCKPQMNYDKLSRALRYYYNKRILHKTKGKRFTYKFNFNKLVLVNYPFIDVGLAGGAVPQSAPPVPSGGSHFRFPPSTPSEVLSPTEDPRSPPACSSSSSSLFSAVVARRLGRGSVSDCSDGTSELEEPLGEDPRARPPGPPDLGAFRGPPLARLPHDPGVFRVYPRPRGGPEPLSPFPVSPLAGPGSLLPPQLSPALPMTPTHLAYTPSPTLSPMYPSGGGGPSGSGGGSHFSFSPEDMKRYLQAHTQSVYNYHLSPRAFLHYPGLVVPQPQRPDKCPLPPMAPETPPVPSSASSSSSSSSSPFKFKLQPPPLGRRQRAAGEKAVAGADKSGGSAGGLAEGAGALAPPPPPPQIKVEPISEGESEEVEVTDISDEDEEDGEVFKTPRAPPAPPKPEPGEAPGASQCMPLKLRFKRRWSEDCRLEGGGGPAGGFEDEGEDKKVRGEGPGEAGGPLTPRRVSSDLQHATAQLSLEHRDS
# Summary of the method: as §1
# [3] = molecular target: T2, ETV3L (Homo sapiens, UniProt Q6ZN32 1-361)
# T2 sequence: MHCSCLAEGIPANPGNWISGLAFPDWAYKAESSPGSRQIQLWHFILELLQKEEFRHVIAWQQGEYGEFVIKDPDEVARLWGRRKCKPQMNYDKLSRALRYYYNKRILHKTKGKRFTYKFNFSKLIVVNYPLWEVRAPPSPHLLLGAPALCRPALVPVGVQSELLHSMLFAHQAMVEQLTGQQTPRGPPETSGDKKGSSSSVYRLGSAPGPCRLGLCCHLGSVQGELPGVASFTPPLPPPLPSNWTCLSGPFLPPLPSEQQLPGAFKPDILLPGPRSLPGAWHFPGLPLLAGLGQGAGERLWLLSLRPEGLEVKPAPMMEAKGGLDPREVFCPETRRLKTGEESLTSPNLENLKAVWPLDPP
# Summary of the method: as §1
# [4] = molecular target: T3, ETS2 (Homo sapiens, UniProt P15036 1-469)
# T3 sequence: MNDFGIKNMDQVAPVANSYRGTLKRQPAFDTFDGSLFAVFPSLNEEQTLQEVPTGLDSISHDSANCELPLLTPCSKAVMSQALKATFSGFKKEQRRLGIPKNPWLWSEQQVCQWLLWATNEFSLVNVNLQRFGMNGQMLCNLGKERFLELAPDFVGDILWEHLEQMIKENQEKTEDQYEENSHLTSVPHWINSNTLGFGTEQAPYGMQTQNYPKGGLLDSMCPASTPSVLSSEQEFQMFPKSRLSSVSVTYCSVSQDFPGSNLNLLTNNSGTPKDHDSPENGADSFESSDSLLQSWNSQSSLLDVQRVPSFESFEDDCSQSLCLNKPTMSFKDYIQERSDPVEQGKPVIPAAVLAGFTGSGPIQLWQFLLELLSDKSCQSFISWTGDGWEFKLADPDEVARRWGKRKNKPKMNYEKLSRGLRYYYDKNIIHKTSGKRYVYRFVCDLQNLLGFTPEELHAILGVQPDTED
# Summary of the method: as §1
# [5] = molecular target: T4, SPDEF (Homo sapiens, UniProt O95238 1-335)
# T4 sequence: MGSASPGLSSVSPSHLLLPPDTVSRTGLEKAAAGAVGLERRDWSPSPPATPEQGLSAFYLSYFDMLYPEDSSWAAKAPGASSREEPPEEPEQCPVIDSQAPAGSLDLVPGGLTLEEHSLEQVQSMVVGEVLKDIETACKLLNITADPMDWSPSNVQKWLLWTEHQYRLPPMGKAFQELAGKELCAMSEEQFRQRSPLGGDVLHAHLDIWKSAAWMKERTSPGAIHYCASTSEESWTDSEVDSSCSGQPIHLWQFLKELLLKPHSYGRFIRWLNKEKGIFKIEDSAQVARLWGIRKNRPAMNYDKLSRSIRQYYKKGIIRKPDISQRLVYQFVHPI
# Summary of the method: as §1
# [6] = molecular target: T5, ETV7 (Homo sapiens, UniProt Q9Y603 1-341)
# T5 sequence: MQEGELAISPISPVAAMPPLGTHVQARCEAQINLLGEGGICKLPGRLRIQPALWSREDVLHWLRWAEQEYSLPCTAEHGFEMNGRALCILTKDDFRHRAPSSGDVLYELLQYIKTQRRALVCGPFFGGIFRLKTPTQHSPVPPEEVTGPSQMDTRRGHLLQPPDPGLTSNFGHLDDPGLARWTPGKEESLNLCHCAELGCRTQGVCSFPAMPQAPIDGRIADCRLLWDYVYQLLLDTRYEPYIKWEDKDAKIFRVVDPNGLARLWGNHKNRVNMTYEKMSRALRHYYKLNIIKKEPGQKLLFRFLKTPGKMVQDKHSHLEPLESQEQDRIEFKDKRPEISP
# Summary of the method: as §1
# [7] = molecular target: T6, ELF5 (Homo sapiens, UniProt Q9UKW6-2 1-255)
# T6 sequence: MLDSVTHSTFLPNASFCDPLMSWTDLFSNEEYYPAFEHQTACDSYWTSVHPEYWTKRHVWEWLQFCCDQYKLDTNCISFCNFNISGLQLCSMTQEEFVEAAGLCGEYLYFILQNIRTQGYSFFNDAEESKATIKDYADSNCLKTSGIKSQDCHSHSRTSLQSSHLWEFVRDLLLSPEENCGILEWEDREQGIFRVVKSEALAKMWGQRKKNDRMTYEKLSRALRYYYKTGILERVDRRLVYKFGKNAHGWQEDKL
# Summary of the method: as §1
# [8] = molecular target: T7, ETV3 (Homo sapiens, UniProt P41162-2 1-143)
# T7 sequence: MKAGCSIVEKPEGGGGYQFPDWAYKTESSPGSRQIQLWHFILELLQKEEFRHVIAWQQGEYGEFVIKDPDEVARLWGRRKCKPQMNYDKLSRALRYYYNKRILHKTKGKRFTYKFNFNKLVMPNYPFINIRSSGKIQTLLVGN
# Summary of the method: as §1
# [9] = molecular target: ETV6 (Homo sapiens, UniProt P41212 1-452)
# Chain of ETV6 (P41212 whole entry): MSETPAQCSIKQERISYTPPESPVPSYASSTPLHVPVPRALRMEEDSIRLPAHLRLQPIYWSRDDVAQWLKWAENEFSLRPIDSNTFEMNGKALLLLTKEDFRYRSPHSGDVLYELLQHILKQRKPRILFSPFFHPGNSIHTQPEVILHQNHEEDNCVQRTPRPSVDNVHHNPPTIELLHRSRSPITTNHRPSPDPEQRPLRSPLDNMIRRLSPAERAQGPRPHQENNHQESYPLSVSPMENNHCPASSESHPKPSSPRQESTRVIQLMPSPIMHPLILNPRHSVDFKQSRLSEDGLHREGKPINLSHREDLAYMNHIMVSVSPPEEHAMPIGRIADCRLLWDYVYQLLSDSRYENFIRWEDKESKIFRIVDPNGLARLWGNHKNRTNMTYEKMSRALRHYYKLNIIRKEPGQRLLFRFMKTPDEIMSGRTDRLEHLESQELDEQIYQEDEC
# Summary of the method: as §1
sequence,measurement,setting,value
AAGATA,binding signal,[1],"1.2 fold enrichment (6-mer frequency, TF over GST control)"
same,binding signal,[2],"1.17 fold enrichment (6-mer frequency, TF over GST control)"
same,binding signal,[3],"1.09 fold enrichment (6-mer frequency, TF over GST control)"
same,binding signal,[4],"1.1 fold enrichment (6-mer frequency, TF over GST control)"
same,binding signal,[5],"1.1 fold enrichment (6-mer frequency, TF over GST control)"
same,binding signal,[6],"1.1 fold enrichment (6-mer frequency, TF over GST control)"
same,binding signal,[7],"1.07 fold enrichment (6-mer frequency, TF over GST control)"
same,binding signal,[8],"1.11 fold enrichment (6-mer frequency, TF over GST control)"
same,binding signal,[9],"1.14 fold enrichment (6-mer frequency, TF over GST control)"
